In PubChem BioAssay (EPA / NIEHS):
Calls of active or inactive are those of the source. The calls were made as follows: active = hit-call score of the fitted dose curve at least 0.9, where 1 is the maximum; inactive = score below 0.9.

Tests used:
[1] = CCTE_Mundy_HCI_Cortical_Synap_Neur_Matur_NeuriteSpotCountPerNeuriteLength: CCTE's Synaptogenesis and Neurite Maturation Assay in rat cortical cells for Neurite Spot Count per Neurite Length, Mundy Lab (AID 2284210)
In short: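 Read-out: synaptophysin puncta counted along MAP2-stained neurites, normalised to neurite length, by automated high-content imaging. Rat cortical cells; AraC DIV 5; chemical dosing DIV 7; termination DIV 12. DMSO baseline.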

[2] = CCTE_Mundy_HCI_Cortical_NOG_NeuriteLength: CCTE's Neurite Outgrowth Assay in rat cortical cells for Neurite Length, Mundy Lab (AID 2284213)
In short: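 First, rat primary cortical cells were plated and, 2 h later, given test chemical as a 1/10 dilution. Finally, βIII-tubulin immunostaining enabled automated imaging of neurite length.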

[3] = CCTE_Mundy_HCI_Cortical_Synap_Neur_Matur_NeuriteLength: CCTE's Synaptogenesis and Neurite Maturation Assay in rat cortical cells for Neurite Length, Mundy Lab (AID 2284214)
In short: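 Neurite length quantified by automated high-content imaging of MAP2, synaptophysin and Hoechst staining. Rat cortical cells received chemical from DIV 7 to DIV 12 […], glial growth arrested by AraC at DIV 5; DMSO baseline.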

[4] = CCTE_Mundy_HCI_Cortical_Synap_Neur_Matur_NeuriteSpotCountPerNeuron: CCTE's Synaptogenesis and Neurite Maturation Assay in rat cortical cells for Neurite Spot Count per Neuron Count, Mundy Lab (AID 2284215)
In short: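 Rat primary cortical cultures given AraC at DIV 5, dosed from DIV 7 to DIV 12 with media change. Fixed, stained for MAP2, synaptophysin and Hoechst; neurite-associated synaptophysin puncta per neuron quantified by high-content imaging versus DMSO.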

[5] = TAMU_PeakParms_SingleDonor1434_Chronotropy: Texas A&M University (TAMU) 1.5-hr Human Induced Pluripotent Stem Cell (iPSC)-derived Cardiomyocytes Calcium (Ca+2) Flux Assay for Cardiotoxicity: Chronotropy (changes in peak frequency) (AID 2284217); details: actives raise or lower the signal
In short: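 iPSC-CMs, donor 1434; 4 conc (0.2–100 uM), 0.5% v/v DMSO, 90 min, 37C/5% CO2; Ca2+ flux fluorescence → peak.freq.avg; peak.freq.avg = 0 dropped; bidirectional fit vs DMSO; EC05 POD.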

[6] = CCTE_Mundy_HCI_Cortical_Synap_Neur_Matur_SynapseCount: CCTE's Synaptogenesis and Neurite Maturation Assay in rat cortical cells for Synapse Count, Mundy Lab (AID 2284218)
In short: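 High-content imaging of synaptophysin puncta per MAP2-positive neuron (Hoechst nuclei) in rat cortical cells exposed DIV 7–12 after glial arrest with AraC at DIV 5; decrease relative to DMSO scored.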

[7] = IUF_NPC1a_proliferation_area_72hr: Leibniz Research Institute for Environmental Medicine (IUF) 72-hour Neural Progenitor Cell Proliferation Area Assay (NPC1a) (AID 2284208)
In short: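 Single 0.25–0.35 mm human fetal neural progenitor spheres in proliferation medium with EGF and FGF, exposed 72 h from plating without renewal at 37C, pH 7.2-7.6. Sphere area growth measured by automated phase-contrast imaging, relative to DMSO.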

[8] = IUF_NPC1_viability_72hr: Viability Assessment at 72 hours in the Leibniz Research Institute for Environmental Medicine (IUF) Neural Progenitor Cell Proliferation Assay (NPC1) (AID 2284209)
In short: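 Viability was measured by resazurin-to-resorufin fluorescence (alamar blue) after 72 h of continuous exposure without compound renewal. Each well held one hNPC sphere (gestational week 16-19 fetal cortex, 0.25-0.35 mm) cultured in EGF/FGF proliferation medium at 37C and pH 7.2-7.6.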

[9] = CCTE_Mundy_HCI_Cortical_Synap_Neur_Matur_BPCount: CCTE's Synaptogenesis and Neurite Maturation Assay in rat cortical cells for Branch Point Count, Mundy Lab (AID 2284211)
In short: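 HCI read-out of branch points from MAP2/synaptophysin/Hoechst immunofluorescence; rat cortical cultures, AraC DIV 5, dosing DIV 7, fixed DIV 12; fit in positive direction vs DMSO baseline.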

[10] = CCTE_Mundy_HCI_Cortical_NOG_NeuriteCount: CCTE's Neurite Outgrowth Assay in rat cortical cells for Neurite Count, Mundy Lab (AID 2284212);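 also: cells fixed about two days after chemical exposure began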
In short: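 Rat cortical primary cells; compound added 2 h post-plating, 1/10 dilution of working solution. Anti-betaIII-tubulin/AF488 ICC; ArrayScan neurite count vs DMSO.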

Measured: AC50

O=c1[nH]cc(F)c(=O)[nH]1
inactive: [1] | [2] | [3] | [4] | [5] | [6]

COC(=O)c1ccc(O)cc1
active: [5] 50 µM

CC(=O)Oc1ccccc1C(=O)O
inactive: [7] | [8] | [1] | [9] | [10] | [2] | [3] | [4] | [5] | [6]

OC[C@@H](O)[C@@H](O)[C@H](O)[C@H](O)CO
inactive: [7] | [8] | [1] | [9] | [10] | [2] | [3] | [4]
active: [6] 64.8 nM

O=C(O)CCCCC(=O)O
inactive: [5]

C[Si]1(C)O[Si](C)(C)O[Si](C)(C)O[Si](C)(C)O1
inactive: [7] | [8] | [1] | [9] | [10] | [2] | [3] | [4] | [6]

CCOc1ccc2c(c1)C(C)=CC(C)(C)N2
inactive: [5]

CCCc1cc(=O)[nH]c(=S)[nH]1
inactive: [1] | [2] | [3] | [4] | [5] | [6]
